Laboratory results as given in ChEMBL document CHEMBL3433997, “St. Jude Leishmania screening dataset” (2016).

How the values were obtained:
Type in all cases: functional
[1] = target: Solute carrier family 2, facilitated glucose transporter member 1 (Homo sapiens) (UniProt P11166); test: ST_JUDE_LEISH: Cytotoxicity at 2uM final concentration against transgenic Leishmania Mexicana promastigotes LmGLUT1 that are glucose transport deficient and complemented with the human glucose transporter GLUT1. Activity is measured by DNA content using SYBR green in vitro
Chain of Solute carrier family 2, facilitated glucose transporter member 1 (Homo sapiens) (P11166 whole entry): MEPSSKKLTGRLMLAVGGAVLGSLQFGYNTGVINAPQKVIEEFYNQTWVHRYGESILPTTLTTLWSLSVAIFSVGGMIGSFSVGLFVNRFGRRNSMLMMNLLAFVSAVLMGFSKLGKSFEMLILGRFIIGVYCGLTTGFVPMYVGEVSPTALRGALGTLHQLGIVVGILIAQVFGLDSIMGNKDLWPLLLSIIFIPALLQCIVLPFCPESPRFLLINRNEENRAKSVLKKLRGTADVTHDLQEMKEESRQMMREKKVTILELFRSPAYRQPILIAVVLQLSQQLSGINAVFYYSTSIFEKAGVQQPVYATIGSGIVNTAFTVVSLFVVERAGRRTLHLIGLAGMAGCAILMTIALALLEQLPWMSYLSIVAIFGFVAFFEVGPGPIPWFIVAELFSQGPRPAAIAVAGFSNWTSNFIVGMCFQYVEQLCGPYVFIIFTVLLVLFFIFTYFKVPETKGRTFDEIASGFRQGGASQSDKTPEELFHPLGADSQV

[2] = target: Hexose transporter 1 (Plasmodium falciparum) (UniProt O97467); test: ST_JUDE_LEISH: Cytotoxicity at 2uM final concentration against transgenic Leishmania Mexicana promastigotes LmPfHT that are glucose transport deficient and complemented with the Plasmodium falciparum hexose transporter. Activity is measured by DNA content using SYBR green in vitro
[3] = target: Glucose transporter (Leishmania mexicana) (UniProt O61059); test: ST_JUDE_LEISH: Cytotoxicity at 2uM final concentration against transgenic Leishmania Mexicana promastigotes LmGT2 that are glucose transport deficient and complemented with the L. Mexicana glucose transporter 2. Activity is measured by DNA content using SYBR green in vitro

Row | Structure (SMILES) | inhibition [1] [%] | inhibition [2] [%] | inhibition [3] [%]
1 | COc1ccc(O)c(C(=O)NCCc2ccc(OC)c(-c3ccc(C(C)(C)C)cc3)c2)c1 | 4.08 | 5.01 | 4.69
2 | O=C(Nc1ccc(S(=O)(=O)NCCCN2CCOCC2)cc1)c1cc(-c2ccccc2)[nH]n1 | 1.2 | 1.66 | 5.52
3 | Cc1cc(N)c2cc(NC(=O)CCC(=O)Nc3ccc4nc(C)cc(N)c4c3)ccc2n1 | 5.9 | 6.01 | 8.34
4 | CN(C)C=Nc1ccc(OCCCCCCOc2ccc(N=CN(C)C)cc2)cc1 | 3.14 | 3.26 | 2.37
5 | N#Cc1cccc(C(O)C2CN(CCC3CCCCC3)CCC2(O)c2ccccc2)c1 (centres undefined) | -1.82 | -0.13 | 2.48
6 | CCNc1cc(C(=O)N[C@@H](Cc2ccccc2)[C@H](O)CNCc2cc(OC)cc(OC)c2)cc(N2CCCC2=O)c1 | 7.69 | 9.03 | 6.42
7 | O=[N+]([O-])c1cccc(CNCC2CCN(CC3CCCCC3)CC2)c1 | -0.61 | 3.2 | 2.98
8 | COc1ccc(Nc2nc(N)c3cc(OC)c(OC)cc3n2)cc1OC | 9.02 | 7.54 | 5.87
9 | N#Cc1c(N)n(CCc2ccc(F)cc2)c2nc3ccccc3nc12 | 1.05 | 1.58 | -0.08
10 | CCCCCCCN1CCC(NC(=O)Nc2ccnc3ccc(OC)cc23)C(CO)C1 (centres undefined) | -0.96 | -1.62 | -3.37
11 | Cc1c(-c2ccc3c(c2)C(NCCCN2CCCCC2)CC3)cnc(N)c1C (centres undefined) | 0.7 | 0.89 | 2.57
12 | COc1cccc(NC(=O)c2cc([N+](=O)[O-])ccc2NC(=O)CN2CCc3ccccc3C2)c1 | 4.59 | 0.9 | 4.74
13 | COc1ccc2c(=NN=Cc3ccccc3F)cc(C)[nH]c2c1 | 1.77 | 1.74 | 0.39
14 | O=C(c1ccc(-c2cccc(-c3nc4cc(C(F)(F)F)ccc4[nH]3)c2)cc1)N1CCCCC1CN1CCC(O)C1 (centres undefined) | -0.47 | 0.38 | 0.17
15 | Cn1nc(-c2ccc(CN[C@@H]3CCc4ccc(O)cc43)cc2)c2cnc(NCCCN3CCCC3)nc21 | 1.97 | 0.42 | 1.31
16 | CN(C)C(CNC(=O)c1cc(-c2ccncc2)c(-c2ccc(NC(=O)Nc3cccc(F)c3)cc2)o1)c1ccccc1 (centres undefined) | 0.98 | 0.71 | 0.6
17 | c1cncc(CCNCc2ccc(-c3ccc(CNC4Cc5ccccc5C4)cc3)cc2)c1 | 5.14 | 3.57 | 3.87

Row | Structure (SMILES) | inhibition [1] [%] | inhibition [2] [%] | inhibition [3] [%]
18 | N#Cc1ccc2c(c1)CN(C1CCC(NC(=O)C3=Cc4cc(Cl)ccc4OC3)CC1)CCC2 (centres undefined) | 8.34 | 6.19 | 5.6
19 | O=C(Nc1ccc(Cl)c(C(F)(F)F)c1)c1ccc(C(=O)Nc2ccc(Cl)c(C(F)(F)F)c2)cc1 | -2.43 | 1.08 | 0.39
20 | CC(C)(C)c1ccc(NC(=O)c2ccc(CN3CCCN(Cc4ccc(F)cc4)CC3)cc2)cc1 | 2.24 | -1.93 | 1.74
21 | Cc1[nH]c(C)c(Cc2ccc(Oc3ccc(OC(F)(F)F)cc3)cc2)c(=O)c1Br | -0.67 | -0.95 | -3.03
22 | CN(c1ccc(NC(=O)c2ccc(F)cc2)cc1)C1CCN(Cc2cccc(F)c2)C1 (centres undefined) | 1.66 | -0.15 | 3.04
23 | CN(Cc1c(Cl)cnn1C)S(=O)(=O)c1ccc2ccccc2c1 | 5.51 | 7.25 | 5.64
24 | Cc1ccccc1C1CCN(C2CCC(NC(=O)/C=C/c3c[nH]c4ccccc34)CC2)CC1 (centres undefined) | 2.31 | 0.84 | -0.41
25 | Nc1nc(N)c2c(Cc3ccccc3)cccc2n1 | 0.09 | 4.13 | 2.02
26 | COc1ccc(-c2onc(C(F)(F)F)c2-c2cc3ccccc3o2)c(O)c1 | 0.61 | 0.82 | 0.58
27 | Cc1ccccc1Oc1nc2ccccc2nc1SCC(=O)NC(C)C | 2.29 | 2.25 | -1.86
28 | C/C=C/C=C/C1=NCCc2cc(OCCC)ccc21 | 71.8 | 74.1 | 17.7
29 | CN1CCN(Cc2cccc(-c3ccc4c(Nc5ccc(Oc6cccnc6)cc5)ccnc4c3)c2)CC1 | 4.73 | 5.64 | 4.34
30 | CCCCCC(C)C(C)c1cc(O)c2c(c1)OC(C)(C)CC2(O)c1ccnn1C (centres undefined) | 3.29 | 3.23 | 3.24
31 | COc1ccc(-n2ccnc2)cc1CNC1CCN(CC2Cn3c(=O)ccc4ccc(F)c2c43)CC1 (centres undefined) | 4.7 | 4.54 | 5.24
32 | OC1CCCN(Cc2ccc(-c3ccc(-c4nc5ccccc5[nH]4)cc3)cc2)C1 (centres undefined) | 8.52 | 7.95 | 5.37
33 | O=C(NCc1ccc(F)cc1)Nc1ccc(-c2cccc(-c3nc4cc(F)ccc4[nH]3)c2)cc1 | 7.44 | 6.92 | -1
